TSG101-PTAP inh = qHTS Assay for Iinhibitors of HIV-1 Budding by Blocking the Interaction of PTAP/TSG101. Potency, µM (highest dose often 115 µM), for the others: at the highest dose activity change, negative = inhibition, usual class: inhibitors. 340,000 tested, under 10 active. Fluorescence polarization, FITC-PTAP peptide / Tsg101 binding. Tumor susceptibility gene 101 protein (Homo sapiens), Q99816; active means well fitted inhibition curve with a large enough effect in the main read-out, with a control signal flat, not every such curve was filed as active; inconclusive means small, poorly fitted or top-dose-only effect, or effect the other way, or a change in a side signal; inactive means no such curve, though single readings can be large or run the other way; further: potency means the concentration at half of the fitted maximal effect; % of control where 0% means no effect
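Tsg101 binding domain (10 uM final) was mixed with compound and a FITC-labeled PTAP peptide (50 nM final) in HEPES pH 7.5 buffer with NaCl, Tween 20, EDTA and TCEP; fluorescence polarization was read after 20 min at r.t.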
PKM2 activator = qHTS Assay for Activators of Human Muscle isoform 2 Pyruvate Kinase. Potency, µM (highest dose often 57.5 µM), without a hit: at the highest dose activation, hits mostly activators. actives 0.34% (n = 260,000). AID 1631, 2009. purified PKM2, Kinase-Glo ATP luminescence, activation; response scale: 0% is enzyme alone, no compound; active means well fitted activation curve with a large enough effect; inconclusive means small, poorly fitted or top-dose-only effect; inactive means no such curve, though single readings can be large or run the other way; further: potency means the concentration at half of the fitted maximal effect; on the % scale 0 is the no-effect control and ±100 the full control effect; nearly all actives have a fitted effect of over 55% in size
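Kinase-Glo luminescence reports ATP generated from ADP (0.1 mM) and PEP (0.5 mM) by purified hPK-M2 after 1 h at room temperature, pH 7.2 imidazole buffer; intermediate enzyme activity allows detecting inhibitors and activators.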
BRCA1 expr up = qHTS Assay to Identify Small Molecule Activators of BRCA1 Expression; Potency, µM (titrated, usually from 46.1 µM), without a hit: at the top dose activation, usual class: activators; actives 1.1% (n = 380,000); MCF7-BRCA1-FFLuc reporter, luminescence, 48 h; response scale: scaled: vehicle 0%, 10 µM genistein 100%; active means well fitted activation curve with a large enough effect; inconclusive means small, poorly fitted or top-dose-only effect; inactive means no such curve, though single readings can be large or run the other way; further: potency means the concentration at half of the fitted maximal effect; nearly all actives have a fitted effect of over 80% in size
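Luminescence from a BRCA1-driven firefly luciferase in MCF7 cells was the read-out, taken 15 min after substrate addition following 48 h compound exposure at 37 °C. Data were normalized to a 10 microM genistein control and DMSO vehicle.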
TRPML1 ag = qHTS for Agonists of the Human Mucolipin Transient Receptor Potential 1 (TRPML1); Mucolipin-1 (Homo sapiens), Q9GZU1; AID 624414, 2012; actives 0.12% (n = 410,000); TRPML1-expressing cells, Ca2+ dye fluorescence, FDSS; activation, % (test concentration not listed); further: 0% is about no effect
Target sequence (Q9GZU1 whole entry, looked up): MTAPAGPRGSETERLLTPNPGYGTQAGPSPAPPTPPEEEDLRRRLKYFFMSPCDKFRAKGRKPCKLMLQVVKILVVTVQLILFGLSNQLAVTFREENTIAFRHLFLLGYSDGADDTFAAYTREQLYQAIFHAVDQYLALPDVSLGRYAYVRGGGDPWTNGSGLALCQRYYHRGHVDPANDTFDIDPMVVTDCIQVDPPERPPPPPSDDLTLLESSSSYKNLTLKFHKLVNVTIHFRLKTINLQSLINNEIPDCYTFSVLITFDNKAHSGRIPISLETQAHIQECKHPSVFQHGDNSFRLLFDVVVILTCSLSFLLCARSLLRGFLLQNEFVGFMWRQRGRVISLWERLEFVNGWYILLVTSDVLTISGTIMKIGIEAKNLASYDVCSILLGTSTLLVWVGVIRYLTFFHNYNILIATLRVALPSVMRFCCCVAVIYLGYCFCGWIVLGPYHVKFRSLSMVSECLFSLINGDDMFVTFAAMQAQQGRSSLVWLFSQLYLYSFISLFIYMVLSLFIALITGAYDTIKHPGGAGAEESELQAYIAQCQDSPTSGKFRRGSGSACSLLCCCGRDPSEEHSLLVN
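TRPML1-DL cells, Tet-induced overnight (~16 h, 37 degrees C), loaded 45-90 min at room temperature with Ca8 no-wash calcium dye plus quencher. FDSS fluorescence: 10 s baseline, compound pin-transfer, 110 s agonist read, then EC80 54-4 (4uM final) and 110 s antagonist read.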
IL-2 act = qHTS of IL-2 Activators. activation, % (series mostly up to about 46 µM). IL-2 activation reporter assay, cell-based qHTS; stimulated with anti-CD3/CD4/CD28 beads; in transgenic mouse T cells. actives 0.065% (n = 360,000); further: 0% is about no effect
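Using fluorescent plate cytometry, EGFP and DsRed are detected in transgenic mouse T cells stimulated 18 h at 37 degrees C with antibody-coated beads after 60 min compound pretreatment.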
TRPML1 inh = qHTS for Inhibitors of the Human Mucolipin Transient Receptor Potential 1 (TRPML1); Mucolipin-1 (Homo sapiens), Q9GZU1; TRPML1-inducible cells, Ca2+ dye fluorescence, FDSS; active compounds read low; inhibition of EC80 agonist-evoked calcium signal; activity change, negative = inhibition, % (concentration not given with the values); actives 0.02% (n = 390,000); AID 624415, 2012; in the data active means activity change below about -50%; inconclusive means between about -30% and that limit;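 further: stimulus is agonist 54-4 at its EC80 concentration; on the % scale 0 is the no-effect control and ±100 the full control effect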
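Tet-induced TRPML1-DL cells loaded with Ca8 no-wash calcium dye were read kinetically on FDSS. Compound addition was followed by EC80 agonist 54-4 (4 uM final); inhibition was read over 110 s.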
* marks the source's active call; other numbers are inactive results; ? = inconclusive; · = no result given. Rows were chosen to be rich in hits. Some 1.3% of all compounds tested hit in one or more screens of this group. Unless noted, no stated cut-off is given here; in the data, active means activation above about 50%; inconclusive means mostly about 30% to 49%; inactive means weaker than that.

SMILES | TSG101-PTAP inh | PKM2 activator | BRCA1 expr up | TRPML1 ag | IL-2 act | TRPML1 inh
O=C(Nc1ccc(Cl)cc1)c1cc(S(=O)(=O)NC2CCCCCC2)ccc1F | · | · | · | 2.5 | · | 28.9
Cc1ccsc1C(=O)OCC(=O)c1ccc[nH]1 | -2.8% | · | 5.62µM* | 0.1 | -3.2 | -5.3
CCOC(=O)c1cc(-c2ccc(C)cc2)nn1Cc1ccccc1 | · | · | 10µM* | -0.4 | · | 7.6
COc1ccc(OC)c(/C=C2\Cc3ccccc3C2=O)c1 | · | · | 0.0% | -0.1 | · | ·
Cc1cnc(C(=O)OCC(=O)Nc2ccc(OCc3ccccc3)cc2)cn1 | 1.9% | · | 10µM* | -0.4 | -3.7 | -12.7
Cc1ccc(NC(=O)c2sc3nc4c(cc3c2N)CN(Cc2ccccc2)CC4)cc1 | · | · | · | 2.5 | · | 10.0
O=[N+]([O-])c1ccc(F)cc1OCc1nc(-c2cccs2)no1 | 0.7% | 5.3% | 26.1% | -0.3 | -4.4 | 9.4
CC1CCc2c(C(=O)Nc3ccccn3)csc2C1 (stereo not given) | -2.9% | 5.5% | ? | · | -1.1 | ·
COc1cc(Cl)ccc1OCc1cc(C(=O)N2CCN(C)C(=O)[C@@H]2C)no1 | · | · | 10µM* | -0.9 | -2.1 | -0.5
Cc1ccc(CSc2ncnc3c2cnn3-c2ccccc2)cc1 | 0.9% | 3.8% | 57.9% | 1.9 | 0.3 | 50.5
O=S(=O)(Nc1ccc(N2CCOCC2)nn1)c1ccccc1 | -3.1% | 14.1µM* | -1.0% | -0.2 | -0.1 | -5.5
Fc1cccc(-c2csc(-c3ccno3)n2)c1 | -10.1% | 0.1% | -26.9% | -1.4 | -0.2 | -5.7
CCCCN(C(=O)Cc1cccs1)c1nnc(-c2cccnc2)s1 | -10.6% | -13.6% | 3.16µM* | 0.8 | 0.3 | -7.7
CN(C)C(=O)c1cc(C(=O)c2ccc(C(F)(F)F)cc2)c[nH]1 | -4.2% | · | 10µM* | 1.9 | -0.3 | -6.5
Cn1nnc2c(N3CCCCC3)ncnc21 | · | · | 0.0% | -0.2 | · | -22.0
Cc1ccc(/C=C2\CCC(C3CCCC3)C2=O)cc1 (stereo not given) | 0.2% | -1.8% | 12.6µM* | 0.1 | -0.8 | -27.5
CCc1ccc(NC(=O)CN(C)S(=O)(=O)c2ccc3c(c2)c(=O)n(C)c(=O)n3C)cc1 | · | · | -3.2% | -0.2 | · | 4.9
COc1cc(OC)cc(C(=O)N(Cc2ccco2)Cc2cccs2)c1 | · | · | -17.3% | 1.2 | · | ·
CC(=O)N/N=C\c1ccccc1OC/C=C/c1ccccc1 | · | 9.4% | 2.82µM* | 1.6 | 2.4 | -18.5
C=C1C=C(C)n2ncc(C(=O)N(CCc3ccccc3)Cc3ccccc3)c2N1 | · | · | 0.0% | -1.1 | · | ·
Nc1nc(-c2ccc3c(c2)CCCC3)cs1 | -1.6% | -8.7% | 3.16µM* | 0.2 | 8.3 | -8.7
Cc1ccc(NC(=O)c2cnn(-c3ccccc3)c2C)cc1C | -0.3% | ? | ? | 1.5 | -0.9 | 8.7
Cc1ccc2c(c1)COc1c3ccc(C(=O)N4CCCCC4)cc3nn1-2 | · | -18.6% | 4.47µM* | 0.0 | 0.2 | 25.0

Screening results deposited in PubChem by National Center for Advancing Translational Sciences (NCATS).
